Measured values taken from the supplement of paper PMC9492666.

What was measured:
[1] = system: HCC1937; test: relative cell viability, compound + erastin, vs DMSO (fraction of DMSO control); higher = less growth inhibition; details: 72 h
[2] = system: MDA-MB-231; test: as above; details: 72 h
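Also: viability read by CCK-8 kit in 96-well plates, part of a combination screen pairing lipid-metabolism-targeting compounds with erastin.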

Structure (SMILES) | relative cell viability [1] | relative cell viability [2]
CCN(CC)c1ccc(C=NNC(=O)c2ccncc2)c(O)c1 + CCOc1ccccc1-n1c(C(C)N2CCN(C(=O)COc3ccc(Cl)cc3)CC2)nc2ccccc2c1=O [erastin] | 0.254 | 0.677
NNC(=O)c1nn(Cc2ccc(Cl)cc2Cl)c2ccccc12 [Adjudin] + CCOc1ccccc1-n1c(C(C)N2CCN(C(=O)COc3ccc(Cl)cc3)CC2)nc2ccccc2c1=O [erastin] | 0.557 | 0.711
CNC(=O)c1cccc(NC(=O)N2CCC(Oc3ccccc3Cl)CC2)c1 + CCOc1ccccc1-n1c(C(C)N2CCN(C(=O)COc3ccc(Cl)cc3)CC2)nc2ccccc2c1=O [erastin] | 0.566 | 0.523
CC(C)(Oc1ccc(C(=O)c2ccc(Cl)cc2)cc1)C(=O)O [Fenofibric acid] + CCOc1ccccc1-n1c(C(C)N2CCN(C(=O)COc3ccc(Cl)cc3)CC2)nc2ccccc2c1=O [erastin] | 0.677 | 0.915
CN(CCOc1ccc(CC2SC(=O)NC2=O)cc1)c1ccccn1 (centres undefined) [Rosiglitazone] + CCOc1ccccc1-n1c(C(C)N2CCN(C(=O)COc3ccc(Cl)cc3)CC2)nc2ccccc2c1=O [erastin] | 0.999 | 0.697
CC(C)[C@H]1CC[C@H](C(=O)N[C@H](Cc2ccccc2)C(=O)O)CC1 [Nateglinide] + CCOc1ccccc1-n1c(C(C)N2CCN(C(=O)COc3ccc(Cl)cc3)CC2)nc2ccccc2c1=O [erastin] | 0.666 | 0.734
Cc1c(C(=O)NN2CCOCC2)nn(-c2ccc(Cl)cc2Cl)c1-c1ccc(I)cc1 + CCOc1ccccc1-n1c(C(C)N2CCN(C(=O)COc3ccc(Cl)cc3)CC2)nc2ccccc2c1=O [erastin] | 0.1 | 0.325
O=C1c2cc(CO)cc(O)c2C(=O)c2c(O[C@@H]3O[C@H](CO)[C@@H](O)[C@H](O)[C@H]3O)cccc21 [Aloe-emodin-8-O-beta-D-glucopyranoside] + CCOc1ccccc1-n1c(C(C)N2CCN(C(=O)COc3ccc(Cl)cc3)CC2)nc2ccccc2c1=O [erastin] | 0.493 | 0.704
CCCCCCCCCCCC1=C(O)C(=O)C=C(O)C1=O [Embelin] + CCOc1ccccc1-n1c(C(C)N2CCN(C(=O)COc3ccc(Cl)cc3)CC2)nc2ccccc2c1=O [erastin] | 0.72 | 0.575
O=C(O)c1cccnc1Nc1cccc(C(F)(F)F)c1 [Niflumic acid] + CCOc1ccccc1-n1c(C(C)N2CCN(C(=O)COc3ccc(Cl)cc3)CC2)nc2ccccc2c1=O [erastin] | 0.771 | 0.599
CCN(CC)CCN(Cc1ccc(-c2ccc(C(F)(F)F)cc2)cc1)C(=O)Cn1c(SCc2ccc(F)cc2)nc(=O)c2c1CCC2 [Darapladib] + CCOc1ccccc1-n1c(C(C)N2CCN(C(=O)COc3ccc(Cl)cc3)CC2)nc2ccccc2c1=O [erastin] | 0.0574 | 0.296
CCc1ccc(CCOc2ccc(CC3SC(=O)NC3=O)cc2)nc1 (centres undefined) [Pioglitazone] + CCOc1ccccc1-n1c(C(C)N2CCN(C(=O)COc3ccc(Cl)cc3)CC2)nc2ccccc2c1=O [erastin] | 0.803 | 0.551
COc1cc(F)c(C(C)C)cc1-c1ccc(C(F)(F)F)cc1CN1C(=O)O[C@H](c2cc(C(F)(F)F)cc(C(F)(F)F)c2)[C@@H]1C [Anacetrapib] + CCOc1ccccc1-n1c(C(C)N2CCN(C(=O)COc3ccc(Cl)cc3)CC2)nc2ccccc2c1=O [erastin] | 0.557 | 0.639
c1cc(-c2cnn3cc(-c4ccc(OCCN5CCCCC5)cc4)cnc23)ccn1 [Dorsomorphin] + CCOc1ccccc1-n1c(C(C)N2CCN(C(=O)COc3ccc(Cl)cc3)CC2)nc2ccccc2c1=O [erastin] | 0.137 | 0.405
CCCCCCCCCCCCCCOc1ccc(C(=O)OCC(=O)N(C)CC(=O)OCC)o1 [Olumacostat Glasaretil] + CCOc1ccccc1-n1c(C(C)N2CCN(C(=O)COc3ccc(Cl)cc3)CC2)nc2ccccc2c1=O [erastin] | 0.549 | 0.477
O=C(c1ccc(-c2nc3ccc(F)cc3o2)cc1)N1CCN(C(=O)C2(O)CC2)CC1 + CCOc1ccccc1-n1c(C(C)N2CCN(C(=O)COc3ccc(Cl)cc3)CC2)nc2ccccc2c1=O [erastin] | 0.588 | 0.823
O=C(O)Cn1nnc(-c2cc(N3CCC(Oc4cc(F)ccc4Br)CC3)no2)n1 + CCOc1ccccc1-n1c(C(C)N2CCN(C(=O)COc3ccc(Cl)cc3)CC2)nc2ccccc2c1=O [erastin] | 0.529 | 0.679
Cc1nc(Nc2cnn(C3CCNCC3)c2)nc2c1N(C)C(=O)c1cc3ccccc3cc1N2C + CCOc1ccccc1-n1c(C(C)N2CCN(C(=O)COc3ccc(Cl)cc3)CC2)nc2ccccc2c1=O [erastin] | 0.215 | 0.421
C[N+](C)(C)CC(O)CC(=O)[O-] (stereo not drawn) [L(-)-Carnitine] + CCOc1ccccc1-n1c(C(C)N2CCN(C(=O)COc3ccc(Cl)cc3)CC2)nc2ccccc2c1=O [erastin] | 0.781 | 0.91
CC(C)=CCC(O)C1=CC(=O)c2c(O)ccc(O)c2C1=O (single isomer, unassigned; (+)) [(+)-Shikonin] + CCOc1ccccc1-n1c(C(C)N2CCN(C(=O)COc3ccc(Cl)cc3)CC2)nc2ccccc2c1=O [erastin] | 0.159 | 0.494
O=C(O)C(=O)Nc1sc2c(c1C(=O)O)CCNC2 + CCOc1ccccc1-n1c(C(C)N2CCN(C(=O)COc3ccc(Cl)cc3)CC2)nc2ccccc2c1=O [erastin] | 0.755 | 0.635
Cc1c(C)c2c(c(C)c1O)CCC(C)(COc1ccc(CC3SC(=O)NC3=O)cc1)O2 (centres undefined) [Troglitazone] + CCOc1ccccc1-n1c(C(C)N2CCN(C(=O)COc3ccc(Cl)cc3)CC2)nc2ccccc2c1=O [erastin] | 0.641 | 0.669
